# Measured values published in the supplement of paper PMC6555819.
# Tested on: PPARg:RXRa DBDmut IVT, anti-RXR (DBD mutation: RXRa K156A/R161A, NR concentration 270 nM, RXRa partner concentration 90 nM)
# Assay: PBM binding z-score (relative to random genomic background probes); higher = stronger binding; sequences stand for … in GC…GCGATTGACAGCGTAGAATGAAGG
# In short: (§1)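 Antibodies against each partner of ligand-free nuclear receptor dimers (one per run) detected binding on custom Agilent 4×180K protein-binding microarrays after 1 h incubation. The double-stranded probes had 34-nt variable regions carrying direct-repeat seeds, single-nucleotide variants, half-site ablations and random human genomic background sequences. Binding z-scores, from regression-normalized fluorescence, use the random background probes as reference.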
row,Sequence,PBM binding z-score
1,TCATATAGGTAAAGGTGAAAGTAGAACGATATGA,4.02
2,CCGAGTAGGTTATGCGGCATTCAGGCAACGGTGA,2.82
3,TCAGCCAGGTGAAGGTAACTCAGGTACGCAGTCG,1.65
4,ACTAGCAGGCCAAGTTTGGGTTACTCAAACAAAG,0.764
5,CCTCGGAGGAAAACAGGAGGTCAGAGCTGCCAGA,-0.518
6,ATATGTTGGTTAGCTGGGGTCATTCAGACTAGGC,0.909
7,GCTTACGGGCCAAAGGTTATAGCATGAATAGAAT,1.06
8,GCTAGCAGGCCATTTGGGTCACTTAATGACGGGC,1.56
9,ATCGAAAGGTCGAAGGTGAGTAAACCCACCCGAA,0.0227
10,TTACCAATGTGAAGGTCGTTGATCCCTCTGTAGA,0.314
11,TCATATAGGTTATACAGGTGAAAGTCGGCATCTA,4.73
12,AATACAGGGTCACTAGGCCAGAGCAGGTACGAAT,4.31
13,CCAGACAAGTGAAAGGTAACTCAGTCTGGTACGC,-0.0186
14,CCTACTGGGCCACGAAGGGTCATTGATTCAGTGA,4.42
15,CAGCTTAGGTCAGGGCCAGTATAGGAGGAACGTT,1.28
16,TCGCCTAGGTCATGCGGGCCAGTATAGTGTCGGC,2.3
17,ATCGAAAGGTCGAGGTGAGTAAAGAGAAAGGGAA,0.198
18,ATACCAAGGTGATCGTGAGGGCGTTGATACTAAC,0.642
19,CCTAATGGGCCATCAGGTCATTGATATCAACGTT,3.13
20,TAGCCTAGGTCATTCGGCCAGTATAGTACGCATC,1.85

row,Sequence,PBM binding z-score
1,TAAATGAGGTTATAAGATCAGGGAACGTTGCAAA,2.84
2,AGAATAAGGTTAAGATCAGGGAAACAGAATACAT,1.89
3,TAGCGTAGGTCATTCAGGGGCCAGTATAGAAAGC,0.864
4,TTTTGTAGATCAAGCAGGTTAAGAAAGCCTGAGT,0.762
5,ATCTCTAGGTAACCAAGTTCAGTGATTGCCGAAC,3.9
6,TCATATAGGTAGAAGGTGAAAGTCGGTGTGGTAA,3.5
7,ACAGACAGGTGATGAAGGTAATTCAGGCTATCAT,0.125
8,AGAACGAGGGAAATGAGTTGATAGCACGGGTGGC,-0.231
9,ACTTACGGGTCAACGAGGTTATAACACGCGTATA,3.68
10,ACAGACCGGTGATGAAGGTAACTCAGGCTATCAT,-0.264
11,AGAATGAGGTTATACGTAGATCATGGAAGAAAGT,3.69
12,TGAATGAGGTTGTAAGATCAGGGAACGTTGCAAA,-0.831
13,ACTAGCAGGCCAAGTTTGGGACACTCAAACAAAG,0.573
14,CGTCAAAGTTCAGGGTAACGTAACAGAAAGCAGC,0.483
15,ACAATTAGTTGAGACGAGGGCAACCGATAGGTTG,-0.0279
16,TCGAGTAGGTTAGTCGGGGCATTCAGCCAACATA,2.04
17,CAAACTCGGTCAAGGTCAAAGTCGGTTTGTGCCA,4.82
18,CCTACTGGGACATCAGGTCATTGATATCAACGTT,4.19
19,AGTCAAAGTTCAGGACGGGGTAACGTAAAGCACG,0.312
20,ATCTCTAGGTAAAGATAGTTTAGTGAATGCAAAT,1.81

# Tested on: PPARg:RXRa IVT, anti-PPARg (NR concentration 270 nM, RXRa partner concentration 90 nM)
# Assay: as above
# In short: as §1
row,Sequence,PBM binding z-score
1,TCATATAGGTAAAGGTGAAAGTAGAACGATATGA,4.56
2,CCGAGTAGGTTATGCGGCATTCAGGCAACGGTGA,2.03
3,TCAGCCAGGTGAAGGTAACTCAGGTACGCAGTCG,1.33
4,ACTAGCAGGCCAAGTTTGGGTTACTCAAACAAAG,0.439
5,CCTCGGAGGAAAACAGGAGGTCAGAGCTGCCAGA,0.00562
6,ATATGTTGGTTAGCTGGGGTCATTCAGACTAGGC,1.74
7,GCTTACGGGCCAAAGGTTATAGCATGAATAGAAT,3.69
8,GCTAGCAGGCCATTTGGGTCACTTAATGACGGGC,1.89
9,ATCGAAAGGTCGAAGGTGAGTAAACCCACCCGAA,2.17
10,TTACCAATGTGAAGGTCGTTGATCCCTCTGTAGA,0.221
11,TCATATAGGTTATACAGGTGAAAGTCGGCATCTA,4.18
12,AATACAGGGTCACTAGGCCAGAGCAGGTACGAAT,5.63
13,CCAGACAAGTGAAAGGTAACTCAGTCTGGTACGC,0.0117
14,CCTACTGGGCCACGAAGGGTCATTGATTCAGTGA,5.28
15,CAGCTTAGGTCAGGGCCAGTATAGGAGGAACGTT,0.782
16,TCGCCTAGGTCATGCGGGCCAGTATAGTGTCGGC,2.74
17,ATCGAAAGGTCGAGGTGAGTAAAGAGAAAGGGAA,1.99
18,ATACCAAGGTGATCGTGAGGGCGTTGATACTAAC,0.871
19,CCTAATGGGCCATCAGGTCATTGATATCAACGTT,3.41
20,TAGCCTAGGTCATTCGGCCAGTATAGTACGCATC,2.83

row,Sequence,PBM binding z-score
1,TAAATGAGGTTATAAGATCAGGGAACGTTGCAAA,2.73
2,AGAATAAGGTTAAGATCAGGGAAACAGAATACAT,1.76
3,TAGCGTAGGTCATTCAGGGGCCAGTATAGAAAGC,1.61
4,TTTTGTAGATCAAGCAGGTTAAGAAAGCCTGAGT,1.22
5,ATCTCTAGGTAACCAAGTTCAGTGATTGCCGAAC,2.88
6,TCATATAGGTAGAAGGTGAAAGTCGGTGTGGTAA,2.69
7,ACAGACAGGTGATGAAGGTAATTCAGGCTATCAT,0.521
8,AGAACGAGGGAAATGAGTTGATAGCACGGGTGGC,-0.564
9,ACTTACGGGTCAACGAGGTTATAACACGCGTATA,4.21
10,ACAGACCGGTGATGAAGGTAACTCAGGCTATCAT,-0.316
11,AGAATGAGGTTATACGTAGATCATGGAAGAAAGT,2.6
12,TGAATGAGGTTGTAAGATCAGGGAACGTTGCAAA,-0.0172
13,ACTAGCAGGCCAAGTTTGGGACACTCAAACAAAG,0.235
14,CGTCAAAGTTCAGGGTAACGTAACAGAAAGCAGC,1.35
15,ACAATTAGTTGAGACGAGGGCAACCGATAGGTTG,0.475
16,TCGAGTAGGTTAGTCGGGGCATTCAGCCAACATA,1.69
17,CAAACTCGGTCAAGGTCAAAGTCGGTTTGTGCCA,4.77
18,CCTACTGGGACATCAGGTCATTGATATCAACGTT,4.32
19,AGTCAAAGTTCAGGACGGGGTAACGTAAAGCACG,2.3
20,ATCTCTAGGTAAAGATAGTTTAGTGAATGCAAAT,2.04
